Hits are enriched below; roughly 2.3% of the tested compounds scored in any of these assays.
TPT1 inh: inhibitors of Candida albicans tRNA 2'-phosphotransferase TPT1; recombinant caTPT1, FP RNA substrate dephosphorylation; inhibition, % at 5 µM; hit rate 0.81% among 300,000;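 active means inhibition above the mean of all tested compounds plus 3 SD, set per screening campaign, cut at about 24% in these data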;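 further: plate controls were DMSO alone for no effect and ferristatin control at 100 nM for full effect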
Rpn11 inh: inhibitors of human proteasome Rpn11. O00487. human 26S proteasome, Ub4-pepOG fluorescence polarization; 20S core pre-blocked with epoxomicin. inhibition, % at 20 µM. hit rate 0.59% among 360,000. AID 588493;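 active means inhibition at 20 µM, scaled to each plate's controls, above about 33%, limit read from the data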
IDE inh: inhibitors of human insulin-degrading enzyme in cells; inhibition, % at 5.59 µM; HEK cells, FAbetaB cleavage, fluorescence polarization; AID 434962; P14735; hit rate 0.41% among 320,000;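 active means percent inhibition above the average of all tested compounds plus 3 SD, set per screening campaign, cut at about 16% in these data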;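 further: IDE supplied by intact live HEK cells; FP after avidin binding of uncleaved biotin substrate so inhibition keeps polarization high; 0% = DMSO wells and 100% = 60 µM reference IDE inhibitor Ii1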
Calb FLC: affects C. albicans growth with fluconazole. C. albicans CaCi-2 (fluconazole-resistant clinical isolate) + fluconazole, Alamar Blue growth, 48 h. growth inhibition, % (no concentration beside the values). hit rate 0.57% among 300,000. AID 1979;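 active means growth inhibition above about 58% in most replicates, limit read from the data, passing the limit was not always enough; inconclusive means exactly half the replicates above a set limit; inactive means most replicates below a set limit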;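 further: all wells also contain fluconazole at 8 µg/ml as a sub-toxic cotreatment; 0% = median of DMSO wells and 100% = median of geldanamycin control wells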
Rin1 Abl inh: human Rin1-Abl interaction inhibition | P00519+Q13671 | hit rate 0.4% among 360,000 | TR-FRET Rin1/Abl binding, biochemical | inhibition, % at 7.35 µM; in the data active means inhibition above about 5%, passing the limit was not always enough
IDE act: boosts human insulin-degrading enzyme activity in HEK cells. hit rate 0.073% among 340,000. activation, % at 5.96 µM. FAbeta-B cleavage, fluorescence polarization; 0% vehicle, 100% cell-free pure enzyme wells. P14735;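 active means activation above the mean of all tested compounds plus 3 SD, set per screening campaign, cut at about 17% in these data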
Rpn11 inh conf: Rpn11 inhibition confirmation, single concentration | inhibition, % at 20 µM | purified human 26S proteasome, Ub4-pepOG fluorescence polarization; proteasome pretreated with epoxomicin | hit rate 29% among 1,900 | AID 602318 | shares compounds with Rpn11 inh
MMP-2 counter: MMP-2 (human) inhibition counter-screen; shares compounds with Rpn11 inh; recombinant MMP-2, FRET peptide cleavage fluorescence; inhibition, % at 20 µM; hit rate 4% among 1,900; AID 602330;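 further: human MMP-2 activated beforehand with APMA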
Thrombin FP: blocks bovine thrombin, flagging nonselective RPN11 hits; shares compounds with Rpn11 inh; bovine thrombin cleavage of Ub4-pepOG, fluorescence polarization; inhibition, % at 20 µM; hit rate 13% among 1,900; AID 602333;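 active means mean inhibition at least 40% at 20 µM, or signal 3 deviations below plate average, so some actives read negative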;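 further: plate controls were thrombin with DMSO for no effect and buffer wells lacking thrombin for full effect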
Active calls of the source: *. Unless noted, no stated cut-off is given here; in the data, active means inhibition above about 40%; inactive means the rest.

Screening Cc1ccc(NC(=O)CSc2nc3[nH]ncc3c(=O)[nH]2)cc1Cl returned TPT1 inh 0, Rpn11 inh 51*, IDE inh 15, Calb FLC -1, Rin1 Abl inh 0, IDE act -2, Rpn11 inh conf -9, MMP-2 counter -22 and Thrombin FP -10.
`O=C(O)c1ccc(NC(=S)Nc2ccccc2)cc1` gave TPT1 inh -1, Rpn11 inh 34*, IDE inh 6, Calb FLC -2, Rin1 Abl inh -1, IDE act 1, Rpn11 inh conf 7, MMP-2 counter 7 and Thrombin FP -1.
Screening CN1CCN(C(c2ccc(Cl)cc2)c2cc(Cl)c3cccnc3c2O)CC1 (stereo not drawn) returned TPT1 inh 0, Rpn11 inh 46*, IDE inh -14, Calb FLC -6, Rin1 Abl inh 3, IDE act 10, Rpn11 inh conf 44*, MMP-2 counter 28 and Thrombin FP -8.
Screening Cc1ccc(NC(=O)COC(=O)CC2CCCC2)cc1F returned Rpn11 inh 2, IDE inh 2, Rin1 Abl inh -3 and IDE act 7.
For Nc1ccc(-c2nc3ccccc3o2)cc1 the results were TPT1 inh 12, Rpn11 inh 41*, IDE inh 2, Calb FLC -4, Rin1 Abl inh 4, IDE act 0, Rpn11 inh conf 18, MMP-2 counter 7 and Thrombin FP 2.
CC12CC(c3ccccc3O1)N(C(=O)c1ccco1)C(=S)N2c1ccc(F)cc1 (stereo not drawn) was read as TPT1 inh -3, Rpn11 inh 10, IDE inh 8, Calb FLC 26, Rin1 Abl inh 0 and IDE act 1.
Screening COC(=O)c1ccc(NC(=O)COC(=O)COc2cccc3c2OC(C)(C)C3)cc1 returned Rpn11 inh -2, IDE inh 4, Rin1 Abl inh -1 and IDE act 3.
`COc1ccc(CCn2c(N)c(C(=O)NCc3ccco3)c3nc4ccccc4nc32)cc1OC` gave TPT1 inh 23, Rpn11 inh 45*, IDE inh 4, Calb FLC 6, Rin1 Abl inh 4, IDE act 3, Rpn11 inh conf -8, MMP-2 counter 4 and Thrombin FP -9.
Screening CC(C)CNc1ncnc2c1sc1nc(N3CCOCC3)c3c(c12)CC(C)(C)OC3 returned TPT1 inh 0, Rpn11 inh -2, IDE inh -1, Calb FLC -2, Rin1 Abl inh -1 and IDE act 1.
`Cc1cccc(NC(=S)N/N=C/c2ccc([N+](=O)[O-])s2)c1` gave TPT1 inh 22, Rpn11 inh 39*, IDE inh -6, Calb FLC -7, Rin1 Abl inh 0, IDE act -3, Rpn11 inh conf 2, MMP-2 counter 36 and Thrombin FP -13.
COc1ccc(/C=C(\C#N)c2nc3ccccc3[nH]2)cc1O was read as Rpn11 inh -1, Calb FLC 57, Rin1 Abl inh -7 and IDE act -5.
For CCSc1nnc(NC(=O)Nc2cccc(C)c2)s1 the results were TPT1 inh 4, Rpn11 inh -4, IDE inh 0, Calb FLC -19, Rin1 Abl inh -2 and IDE act 4.
COc1ccc(OC)c(Nc2nc3nonc3nc2N2CCCC(C)C2)c1 (stereo not drawn) was read as TPT1 inh -3, Rpn11 inh 62*, IDE inh 2, Calb FLC 0, Rin1 Abl inh -2, IDE act 6, Rpn11 inh conf 21, MMP-2 counter -19 and Thrombin FP -1.
O=[N+]([O-])c1ccc(N/N=C/c2cccc(O)c2O)c(S(=O)(=O)N2CCOCC2)c1 was read as TPT1 inh -1, Rpn11 inh -8, IDE inh -11, Calb FLC -1, Rin1 Abl inh 1 and IDE act 4.
`COc1cc(/C=N/Nc2ccc([N+](=O)[O-])cc2S(=O)(=O)N2CCOCC2)cc(OC)c1OC` gave TPT1 inh 1, Rpn11 inh 44*, IDE inh -10, Calb FLC 3, Rin1 Abl inh 0, IDE act 5, Rpn11 inh conf -5, MMP-2 counter -4 and Thrombin FP -16.
CS(=O)(=O)Nc1cccc(NC(=O)c2cccc3c(-c4cccc(C(N)=O)c4)coc23)c1 was read as Rpn11 inh 4 and Rin1 Abl inh -3.
`Cc1nnc(N2CCCC(C(=O)NCc3ccc(OC(C)C)cc3)C2)c2nn(-c3ccccc3)c(C)c12` (stereo not drawn) gave TPT1 inh 5, Rpn11 inh 53*, IDE inh 0, Calb FLC -51, Rin1 Abl inh 32*, IDE act 3, Rpn11 inh conf 23, MMP-2 counter -11 and Thrombin FP 10.
`CC(=O)N1N=C(c2ccc(Cl)cc2)CC1c1ccc([N+](=O)[O-])cc1` (stereo not drawn) gave TPT1 inh 1, Rpn11 inh -4, IDE inh 2, Calb FLC -1, Rin1 Abl inh -2 and IDE act 0.
`CC(=O)c1cn(CC(=O)NCc2ccc3c(c2)OCO3)c2ccccc12` gave TPT1 inh 4, Rpn11 inh 93*, IDE inh 4, Calb FLC -8, Rin1 Abl inh -3, IDE act 6, Rpn11 inh conf -16, MMP-2 counter -8 and Thrombin FP -16.
`O=[N+]([O-])c1ccc2nc(CCCO)[nH]c2c1` gave TPT1 inh -7, Rpn11 inh 2, IDE inh -4, Calb FLC 1 and Rin1 Abl inh 2.
For Cc1nc(SCc2nc3ccc(Br)cc3[nH]2)c2oc3ccccc3c2n1 the results were Rpn11 inh 52*, IDE inh -2, Rin1 Abl inh -4, IDE act 0, Rpn11 inh conf 44*, MMP-2 counter -19 and Thrombin FP 16.
For NC1=NC(=O)/C(=C/c2cn(CCC(=O)O)nc2-c2ccc(F)cc2)S1 the results were TPT1 inh 11, Rpn11 inh 14, IDE inh 3, Calb FLC 1, Rin1 Abl inh 2 and IDE act 1.
